Several values for one entry are separate records, joined by “and”; a condition that tells them apart may be missing. Equal values may be shown once. Results filed as inconclusive are left out. A call without a number means that no potency is given here. Activity calls are given as the source filed them. Unless noted, calls come from the whole dose curve; as a rule, active = well fitted curve in the direction sought with a large enough effect in the repeat runs; inconclusive = weak or mixed curves; inactive = no such curve, though single readings can be large; an effect the other way counts as inactive or inconclusive.
Legend:
[1] = qHTS assay for small molecules that induce genotoxicity in human embryonic kidney cells expressing luciferase-tagged ATAD5 (AID 651632); note: nearly all actives have a fitted effect of over 15% in size; note: potency is the fitted concentration of half-maximal effect
Procedure, shortened: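 Increased luciferase signal from ATAD5-tagged reporter cells indicates DNA-damage-driven ATAD5 induction. HEK293T cells are treated for 16 hr at 37C before detection with Amplite.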

[2] = qHTS assay for small molecule agonists of the p53 signaling pathway - cell viability (AID 651633; calls by dose curve; note: nearly all actives have a fitted effect of over 30% in size; note: potency is the fitted concentration of half-maximal effect)
Procedure, shortened: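 p53RE-bla cells were treated with compound for 16 hours at 37 C. Cytotoxicity was then measured as CellTiter-Glo luminescence after 30 min at room temperature.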

[3] = qHTS assay for small molecule disruptors of the mitochondrial membrane potential - cell viability (AID 720634; calls by dose curve; note: nearly all actives have a fitted effect of over 20% in size; note: potency is the fitted concentration of half-maximal effect)
Procedure, shortened: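 After overnight attachment at 37 C, HepG2 cells received compound or DMSO vehicle for 1 hr. Viability is then taken from ATP-driven luminescence following a 30 min room-temperature CellTiter-Glo step.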

[4] = qHTS assay for small molecule disruptors of the mitochondrial membrane potential (AID 720635); note: potency is the fitted concentration of half-maximal effect
Procedure, shortened: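 HepG2 cells exposed to compound 1 hr at 37C, then Mito-MPS dye 30 min. Ratio read of aggregate (540/590 nm) versus monomer (490/535 nm) fluorescence.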

[5] = qHTS assay to test for compound auto fluorescence at 590 nm (red) in HepG2 cells (AID 720674)
Procedure, shortened: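 Seeding: 2,000 HepG2 cells/well, MEM/10% FBS, overnight 37 C. Dosing: compound vs DMSO. Incubation: 1 hr, 37 C, 5% CO2. Read: fluorescence 540 ex/590 em, Rose Bengal sodium as red reference.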

[6] = qHTS assay to test for compound auto fluorescence at 535 nm (green) in HepG2 cells (AID 720675); note: potency is the fitted concentration of half-maximal effect
[7] = qHTS assay to test for compound auto fluorescence at 460 nm (blue) in HEK293 cells (AID 720678); note: potency is the fitted concentration of half-maximal effect
Procedure, shortened: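 HEK293 cells (2,000/well, medium with 10% dialyzed FBS) attached 4-5 hr, then exposed to compound overnight at 37C, 5% CO2. Blue fluorescence read at 405/460 nm, with triamterene as reference fluorophore.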

[8] = qHTS assay to test for compound auto fluorescence at 590 nm (red) in HEK293 cells (AID 720679)
Procedure, shortened: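 HEK293 cells (2,000/well, 10% dialyzed FBS) attached 4-5 hr, then dosed with compound or DMSO and incubated overnight at 37C, 5% CO2. Red fluorescence read at 540/590 nm, Rose Bengal sodium as reference fluorophore.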

[9] = qHTS assay for small molecules that induce genotoxicity in human embryonic kidney cells expressing luciferase-tagged ATAD5 - cell viability (AID 651634; calls by dose curve; note: nearly all actives have a fitted effect of over 25% in size; note: potency is the fitted concentration of half-maximal effect)
Procedure, shortened: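 Cytotoxicity counterscreen in HEK293T cells bearing an ATAD5-luciferase reporter: live-cell protease activity measured by CellTiter-Fluor fluorescence after 15.5 hr compound exposure.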
Tags give direction and shape of the fitted curve or compound fluorescence and quenching.

| SMILES | Potency [1] | Potency [2] | Potency [3] | Potency [4] | outcome [5] | Potency [6] | Potency [7] | outcome [8] | Potency [9] |
| --- | --- | --- | --- | --- | --- | --- | --- | --- | --- |
| O=C(Nc1ccccc1)c1cc(Cl)ccc1O | inactive | 17.2 µM (active) | 1.93 µM (active) | 0.386 µM (active) | inactive | inactive | inactive | inactive | – |
| CO/N=C(\C(=O)N[C@@H]1C(=O)N2C(C(=O)O)=C(COC(C)=O)CS[C@H]12)c1csc(N)n1 (stereo in doubt) | inactive | inactive | inactive | inactive | inactive | inactive | inactive | inactive | – |
| CN(C[C@@H](CC[N+]12CCC(C3CCCCC3)(CC1)CC2)c1ccc(Cl)c(Cl)c1)C(=O)c1cc(C(F)(F)F)cc(C(F)(F)F)c1 | inactive | 27.3 µM (active) | – | – | inactive | inactive | inactive | inactive | – |
| CC(=O)N[C@@H](C=O)[C@H](O)[C@H](O)[C@@H](O)CO | inactive | inactive | inactive | – | inactive | inactive | inactive | inactive | inactive |
| O=C(CCCCCCCCc1cccnc1)N1CCC(C=C(c2ccccc2)c2ccccc2)CC1 | inactive | 24.3 µM (active) | 19.3 µM (active) | 24.3 µM (active) | inactive | inactive | inactive | inactive | – |
| Cc1cc(F)ccc1-c1cc(N2CC[C@@H](O)[C@H]2CO)ncc1N(C)C(=O)C(C)(C)c1cc(C(F)(F)F)cc(C(F)(F)F)c1 | inactive | 19 µM (active) | – | 21.4 µM (active) | inactive | inactive | inactive | inactive | 47.8 µM (active) |
| FC(F)(F)COCC(F)(F)F | inactive | – | inactive | inactive | inactive | inactive | inactive | inactive | inactive |
| CC[C@@]1([C@@H]2O[C@@H]([C@H]3O[C@@](O)(CO)[C@H](C)C[C@@H]3C)C[C@@H]2C)CC[C@H]([C@]2(C)CC[C@]3(C[C@H](O)[C@@H](C)[C@@H]([C@@H](C)[C@@H](OC)[C@H](C)C(=O)O)O3)O2)O1 (stereo in doubt) | inactive | inactive | inactive | – | inactive | inactive | inactive | inactive | 0.596 µM (active) |
| CC(C)c1ccc2sc3ccccc3c(=O)c2c1 | 4.33 µM (active) | inactive | 34.4 µM (active) | 48.6 µM (active) | inactive | inactive | – | inactive | – |
| C[C@@H]1C(=O)NC2=Nc3cccc(Cl)c3CN21 | inactive | inactive | inactive | – | inactive | inactive | inactive | inactive | inactive |
| CCN(CC)CCn1c(=O)c(Cc2ccc(OC)cc2)nc2ccccc21 | inactive | – | inactive | inactive | inactive | inactive | inactive | inactive | inactive |
| CN1C(C(=O)Nc2ccccn2)C(=O)c2sc(Cl)cc2S1(=O)=O (configuration not stated) | inactive | inactive | inactive | 8.41 µM (active) | inactive | inactive | inactive | inactive | inactive |
| CC[N+](CC)(CC)CCC(O)(c1ccccc1)C1CCCCC1 (configuration not stated) | inactive | inactive | inactive | inactive | inactive | inactive | inactive | inactive | – |
| Cc1ccc2nc(-c3ccc(N)cc3)sc2c1S(=O)(=O)O | 0.85 µM (active) | inactive | – | – | inactive | inactive | – | inactive | inactive |
| Oc1ccc(Cl)cc1C1CCCC1 | inactive | inactive | – | 3.86 µM (active) | inactive | inactive | inactive | inactive | – |
| N[C@H](CO)C(=O)O | inactive | inactive | inactive | – | inactive | inactive | inactive | inactive | – |
| CN(C)CCOc1ccc(/C(=C(/CCCl)c2ccccc2)c2ccccc2)cc1 | inactive | 57.2 µM (active) | inactive | – | inactive | inactive | inactive | inactive | inactive |
| CC/C=C\C/C=C\C/C=C\C/C=C\C/C=C\C/C=C\CCC(=O)O | inactive | inactive | inactive | inactive | inactive | inactive | inactive | inactive | inactive |
| CCCCCCCCCCCCCCCCCCNC(=O)OC1CCN(C(=O)OC[C@H](COC(=O)N(Cc2cccc[n+]2CC)C(=O)c2ccccc2OC)OC)CC1 | inactive | 26.6 µM (active) | – | – | inactive | inactive | inactive | inactive | – |
| N#Cc1nc(Cl)c(Cl)c(Cl)c1Cl | 4.86 µM (active) | 10.9 µM (active) | inactive | – | inactive | inactive | inactive | inactive | – |
| CN1CCN(CCCN2c3ccccc3Sc3ccc(Cl)cc32)CC1 | inactive | 29.8 µM (active) | – | – | inactive | inactive | inactive | inactive | – |
| CN1CC[C@H](c2c(O)cc(O)c3c(=O)cc(-c4ccccc4Cl)oc23)[C@H](O)C1 | inactive | inactive | inactive | – | inactive | inactive | inactive | inactive | inactive |
| C=C1C(CCl)(CCl)C2(Cl)C(Cl)C(Cl)C1(Cl)C2(Cl)Cl (configuration not stated) | inactive | 10.6 µM (active) and 60.4 µM (active) | inactive | 3.76 µM (active) and 4.28 µM (active) | inactive | inactive | inactive | inactive | – |
| N[C@@H](Cc1cnc[nH]1)C(=O)O | inactive | – | inactive | – | inactive | inactive | inactive | inactive | inactive |

| SMILES | Potency [1] | Potency [2] | Potency [3] | Potency [4] | outcome [5] | Potency [6] | Potency [7] | outcome [8] | Potency [9] |
| --- | --- | --- | --- | --- | --- | --- | --- | --- | --- |
| CN1C(=O)C[C@@H](C(=O)N[C@@H](Cc2cnc[nH]2)C(=O)N2CCC[C@H]2C(N)=O)NC1=O | inactive | – | inactive | inactive | inactive | inactive | inactive | inactive | inactive |
| CC1=C(/C=C/C(C)=C/C=C/C(C)=C\C(=O)O)C(C)(C)CCC1 | inactive | – | inactive | 61.3 µM (active) | inactive | inactive | inactive | inactive | – |
| CC(O)(c1ccc(Cl)cc1)c1ccc(Cl)cc1 | inactive | – | – | 27.3 µM (active) | inactive | inactive | inactive | inactive | inactive |
| CCCCCCCCCCCCCCCCC(C(=O)O)C(O)(CC(=O)O)C(=O)O (configuration not stated) | inactive | – | inactive | – | inactive | inactive | inactive | inactive | inactive |
| C[C@H]1O[C@@H](O[C@H]2CC[C@@]3(C)[C@H](CC[C@@H]4[C@@H]3C[C@@H](O)[C@]3(C)[C@@H](C5=CC(=O)OC5)CC[C@]43O)C2)C[C@H](O)[C@@H]1O[C@H]1C[C@H](O)[C@H](O[C@H]2C[C@H](O)[C@H](O[C@@H]3O[C@H](CO)[C@@H](O)[C@H](O)[C@H]3O)[C@@H](C)O2)[C@@H](C)O1 | inactive | – | inactive | 1.68 µM (active) | inactive | inactive | inactive | inactive | 0.531 µM (active) |
| CCCCCCCC/C=C\CCCCCCCC(=O)N(CCO)CCO | inactive | – | inactive | – | inactive | inactive | inactive | inactive | inactive |
| CCN(CC)CC#CCOC(=O)C(O)(c1ccccc1)C1CCCCC1 (configuration not stated) | – | – | – | – | inactive | inactive | inactive | inactive | inactive |
| COc1cc2c(cc1OC)[C@@H](Cc1cc(OC)c(OC)c(OC)c1)[N+](C)(CCCOC(=O)CC/C=C/CCC(=O)OCCC[N+]1(C)CCc3cc(OC)c(OC)cc3[C@H]1Cc1cc(OC)c(OC)c(OC)c1)CC2 (some centres not stated) | inactive | – | inactive | inactive | inactive | inactive | inactive | inactive | inactive |
| C=CC(N)CCC(=O)O (configuration not stated) | inactive | – | inactive | – | inactive | inactive | inactive | inactive | – |
| COc1cc(NS(C)(=O)=O)ccc1Nc1c2ccccc2nc2ccccc12 | – | 18.8 µM (active) | inactive | 8.8 µM (active) | inactive | inactive | 11.2 µM [fluorescent] (active) | inactive | – |
| C=CCc1cc(S(=O)(=O)c2ccc(O)c(CC=C)c2)ccc1O | inactive | – | inactive | 27.3 µM (active) | inactive | inactive | inactive | inactive | inactive |
| NCCO/C=C/[C@H](N)C(=O)O | inactive | – | inactive | inactive | inactive | inactive | inactive | inactive | – |
| CCOc1ccc([N+](=O)[O-])cc1 | inactive | – | 55.3 µM (active) | 3.91 µM (active) | inactive | inactive | inactive | inactive | – |
| CC(Cc1ccc(O)c(O)c1)C(C)Cc1ccc(O)c(O)c1 (configuration not stated) | inactive | – | inactive | 13.7 µM (active) | inactive | inactive | inactive | inactive | inactive |
| Nc1ccc(N)c([N+](=O)[O-])c1 | – | – | – | 1.09 µM (active) | inactive | inactive | inactive | inactive | – |
| CC(=O)[C@]1(O)Cc2c(O)c3c(c(O)c2[C@@H](O[C@H]2C[C@H](N)[C@H](O)[C@H](C)O2)C1)C(=O)c1ccccc1C3=O | 0.841 µM (active) | – | inactive | 5.55 µM (active) | inactive | 12.6 µM (active) | inactive | inactive | – |
| NS(=O)(=O)c1cc(Cl)c(Cl)c(S(N)(=O)=O)c1 | inactive | – | inactive | inactive | inactive | inactive | inactive | inactive | inactive |
| CCOc1cc(CC(=O)N[C@@H](CC(C)C)c2ccccc2N2CCCCC2)ccc1C(=O)O | inactive | – | inactive | inactive | inactive | inactive | inactive | inactive | inactive |
| CN[C@H]1CC[C@@H](c2ccc(Cl)c(Cl)c2)c2ccc(S(N)(=O)=O)cc21 | inactive | – | inactive | 8.63 µM (active) | inactive | inactive | inactive | inactive | – |
| N[C@@H](Cc1ccc(O)c(O)c1)C(=O)O | inactive | – | inactive | – | inactive | inactive | inactive | inactive | inactive |
| CCCCC[C@H](O)/C=C/[C@@H]1[C@@H](C/C=C\CCCC(=O)O)[C@@H](O)C[C@H]1O | inactive | – | inactive | inactive | inactive | inactive | inactive | inactive | inactive |
| O=C(CCCN1CCN2CCCC2C1)c1ccc(F)cc1 (configuration not stated) | inactive | – | inactive | inactive | inactive | inactive | inactive | inactive | inactive |
| O=C1c2ccccc2-c2n[nH]c3cccc1c23 | inactive | – | inactive | 0.784 µM (active) | inactive | inactive | 12.6 µM [fluorescent] (active) | inactive | inactive |
